The target in experiment [1] is Oxysterols receptor LXR-beta (Homo sapiens) (UniProt P55055). The experiment is described as follows: ATG_LXRb_TRANS: Attagene TRANS-FACTORIAL HepG2 Assay for human Liver X Receptor beta (LXRb) (AID 2282981; active means hit-call score of the fitted dose curve at least 0.9, where 1 is the maximum). Conditions: HepG2 Attagene TRANS GAL4-LXRb reporter, mRNA. The procedure, abridged: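 After 24 h of chemical treatment, transfected HepG2 cells yield total RNA; reporter cDNA is PCR-amplified, FAM-labelled, HpaI-cut and run on capillary electrophoresis. Signal reflects chimeric LXRb-Gal4 activity on GAL4-UAS reporters.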
Oxysterols receptor LXR-beta (Homo sapiens), sequence (P55055 whole entry, looked up, the tested form may be a part): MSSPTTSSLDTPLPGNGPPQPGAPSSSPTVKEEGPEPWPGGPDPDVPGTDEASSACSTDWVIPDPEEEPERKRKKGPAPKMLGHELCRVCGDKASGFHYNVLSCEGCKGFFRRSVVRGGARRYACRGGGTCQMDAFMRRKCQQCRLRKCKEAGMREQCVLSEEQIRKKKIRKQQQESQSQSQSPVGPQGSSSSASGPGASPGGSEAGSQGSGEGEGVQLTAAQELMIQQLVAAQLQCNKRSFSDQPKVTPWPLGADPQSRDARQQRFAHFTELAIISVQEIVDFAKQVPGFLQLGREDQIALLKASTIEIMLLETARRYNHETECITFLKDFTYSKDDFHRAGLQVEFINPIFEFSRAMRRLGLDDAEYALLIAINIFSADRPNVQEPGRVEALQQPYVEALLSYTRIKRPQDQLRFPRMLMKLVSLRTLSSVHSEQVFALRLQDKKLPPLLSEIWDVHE

Experiment [2] is described as follows: ATG_M_06_TRANS: Attagene TRANS-FACTORIAL HepG2 Assay for M06 Transcription Factor (Internal Marker) (AID 2282983; active means hit-call score of the fitted dose curve at least 0.9, where 1 is the maximum). Conditions: HepG2 Attagene TRANS M06 internal marker reporter. The procedure, abridged: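 Multi-reporter-transfected HepG2, 24 h treatment; reporter transcripts quantified via RT-PCR, primer-extension labelling and CE. DMSO-normalized gain-of-signal fit.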

In experiment [3] the target is Nuclear receptor subfamily 4 group A member 2 (Homo sapiens) (UniProt P43354). Put plainly: ATG_NURR1_TRANS: Attagene TRANS-FACTORIAL HepG2 Assay for human Nuclear Receptor Related Protein 1 (NURR1) (AID 2282985; active means hit-call score of the fitted dose curve at least 0.9, where 1 is the maximum). The settings on record: HepG2 Attagene TRANS reporter, mRNA readout. The procedure, abridged:
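Measures transcriptional activation by an exogenous NR-Gal4 chimera in transfected HepG2 liver cells. After 24 h, reporter RNA is reverse-transcribed, amplified and resolved by capillary electrophoresis; DMSO defines baseline.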

Experiment [4] concerns the target Transcriptional activator Myb (Homo sapiens) (UniProt P10242). The experiment is described as follows: ATG_Myb_CIS: Attagene CIS-FACTORIAL HepG2 Assay for human Myeloblastosis (Myb) Proto-Oncogene Transcription Factor (AID 2282986). Conditions: HepG2 Attagene CIS-FACTORIAL Myb reporter transcription; actives raise or lower the signal. Summed up: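 After 24 h of compound dosing, total RNA from transfected HepG2 cells is reverse-transcribed and the reporter sequences amplified, labeled and separated by capillary electrophoresis. Values come from bidirectional fitting against DMSO.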

The target of experiment [5] is Nuclear respiratory factor 1 (Homo sapiens) (UniProt Q16656). Put plainly: ATG_NRF1_CIS: Attagene CIS-FACTORIAL HepG2 Assay for human Nuclear Respiratory Factor 1 (NRF1) Orphan Gene (AID 2282987). Conditions: HepG2 NRF1 cis-element reporter, Attagene multiplex; actives raise or lower the signal. Summed up: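 Measured: fluorescent reporter-specific RT-PCR products from transfected HepG2 cells, separated by capillary electrophoresis. Exposure lasted 24 h. Analysis used bidirectional curve fitting with DMSO as negative control.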
Nuclear respiratory factor 1 (Homo sapiens), sequence (Q16656 whole entry, looked up): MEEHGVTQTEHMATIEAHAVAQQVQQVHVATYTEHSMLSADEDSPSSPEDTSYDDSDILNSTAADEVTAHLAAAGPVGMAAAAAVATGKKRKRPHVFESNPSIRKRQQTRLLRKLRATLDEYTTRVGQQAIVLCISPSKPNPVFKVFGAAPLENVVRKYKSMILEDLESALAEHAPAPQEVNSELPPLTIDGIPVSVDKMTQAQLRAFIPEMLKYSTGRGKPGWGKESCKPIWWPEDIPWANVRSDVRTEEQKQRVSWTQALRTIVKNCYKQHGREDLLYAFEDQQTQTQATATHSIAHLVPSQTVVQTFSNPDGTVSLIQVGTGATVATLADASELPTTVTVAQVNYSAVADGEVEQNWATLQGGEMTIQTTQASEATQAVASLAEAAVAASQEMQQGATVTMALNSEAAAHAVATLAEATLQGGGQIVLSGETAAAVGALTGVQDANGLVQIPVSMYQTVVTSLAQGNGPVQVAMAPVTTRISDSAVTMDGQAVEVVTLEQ

Experiment [6] in a line: ATG_NFI_CIS: Attagene CIS-FACTORIAL HepG2 Assay for human Nuclear Factor I (NFI) (AID 2282989). The settings on record: HepG2 cis-regulatory reporter, NFI response element transcription; actives raise or lower the signal. Summed up: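 Reporter transcripts were measured by RT-PCR with fluorescent primer extension and capillary electrophoresis 24 h post-treatment. HepG2 cells carried transiently transfected cis-regulated reporter constructs reporting endogenous factor activity; gain or loss fitted against DMSO baseline.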

Experiment [7] concerns the target Myc proto-oncogene protein (Homo sapiens) (UniProt P01106). Put plainly: ATG_Myc_CIS: Attagene CIS-FACTORIAL HepG2 Assay for human Myelocytomatosis (Myc) Proto-Oncogene Transcription Factor (AID 2282990). Conditions: HepG2, Attagene cis-reporter transcription factor activity; actives raise or lower the signal. The procedure, abridged: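 Cells of the HepG2 human liver line bear multiple cis-driven reporter transcription units. Reporter mRNA after 24 h exposure is reverse-transcribed, amplified, labelled and resolved by capillary electrophoresis, with gain- or loss-of-signal fitting relative to DMSO.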

Experiment [8] can be described thus: ATG_NF_kB_CIS: Attagene CIS-FACTORIAL HepG2 Assay for human Nuclear Factor Kappa B (NF-kB) (AID 2282991). The settings on record: HepG2 Attagene cis-factorial NF-kB reporter mRNA; actives raise or lower the signal. The procedure, abridged: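 Fluorescence of labelled RT-PCR products separated by capillary electrophoresis gives reporter mRNA levels from transfected HepG2 cells exposed 24 h; values are fitted in both directions relative to DMSO.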

A short description of experiment [9]: ATG_NRF2_ARE_CIS: Attagene CIS-FACTORIAL HepG2 Assay for human Nuclear Factor Erythroid 2 Related Factor 2 (NFR2) response to Antioxidant Response Elements (ARE) (AID 2282992). Conditions: HepG2 Attagene ARE/NRF2 reporter, transcription factor activity; actives raise or lower the signal. The procedure, abridged:
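Using transiently transfected HepG2 cells exposed for 24 h, reporter mRNA levels were determined by RT-PCR with fluorescent primer extension and capillary electrophoresis, analysed for gain or loss of signal against DMSO.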

Experiment [10] is described as follows: ATG_Oct_MLP_CIS: Attagene CIS-FACTORIAL HepG2 Assay for human Octamer-Binding Transcription Factor (Oct) (AID 2282993). The settings on record: HepG2 Attagene cis-factorial Oct reporter, mRNA; actives raise or lower the signal. Summed up: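 Readout is reporter transcript level from RT-PCR with fluorescent primer extension and capillary electrophoresis, fitted in both directions against DMSO. Transfected HepG2 reporter units report endogenous factor activity after 24 h dosing.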

The target in experiment [11] is Cellular tumor antigen p53 (Homo sapiens) (UniProt P04637). The experiment is described as follows: ATG_p53_CIS: Attagene CIS-FACTORIAL HepG2 Assay for human p53 Transcription Factor (AID 2282994). The settings on record: HepG2 p53 cis-element reporter, Attagene mRNA; actives raise or lower the signal. Summed up: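 In HepG2 cells, reporter transcription units under cis-regulatory promoters were transiently introduced. Following 24 h treatment, RNA was processed to labelled, digested cDNA fragments read by capillary electrophoresis; fitting was bidirectional versus DMSO.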
Cellular tumor antigen p53 (Homo sapiens), sequence (P04637 whole entry, looked up, the tested form may be a part): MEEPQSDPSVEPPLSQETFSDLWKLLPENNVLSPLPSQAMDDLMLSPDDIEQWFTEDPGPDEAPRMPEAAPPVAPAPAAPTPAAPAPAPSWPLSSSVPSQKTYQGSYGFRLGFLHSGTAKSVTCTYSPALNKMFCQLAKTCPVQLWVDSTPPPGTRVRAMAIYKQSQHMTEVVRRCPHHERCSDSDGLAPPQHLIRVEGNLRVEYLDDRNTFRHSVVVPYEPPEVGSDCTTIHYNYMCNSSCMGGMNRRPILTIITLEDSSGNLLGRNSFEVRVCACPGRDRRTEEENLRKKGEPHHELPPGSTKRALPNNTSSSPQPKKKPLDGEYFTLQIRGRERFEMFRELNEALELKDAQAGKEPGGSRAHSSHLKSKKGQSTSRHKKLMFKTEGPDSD

Experiment [12] has as its target human Peroxisome Proliferator-activated Receptor alpha (PPARa), PPARA (gene 5465) (UniProt Q07869). Put plainly: ATG_PPARa_TRANS: Attagene TRANS-FACTORIAL HepG2 Assay for human Peroxisome Proliferator-activated Receptor alpha (PPARa) (AID 2283001; active means hit-call score of the fitted dose curve at least 0.9, where 1 is the maximum). Summed up: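 Transfected HepG2 cells treated with test chemical for 24 h. RNA isolated, reverse-transcribed with oligo(dT), PCR-amplified, FAM-labelled and HpaI-digested. Fragments sized by capillary electrophoresis; gain-of-signal fit relative to DMSO.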

Experiment [13] addresses human Peroxisome Proliferator-activated Receptor delta (PPARd), PPARD (gene 5467) (UniProt Q03181). Put plainly: ATG_PPARd_TRANS: Attagene TRANS-FACTORIAL HepG2 Assay for human Peroxisome Proliferator-activated Receptor delta (PPARd) (AID 2283002; active means hit-call score of the fitted dose curve at least 0.9, where 1 is the maximum). Summed up: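 Cell-based TRANS reporter: HepG2, transient MRTU transfection, 24 h exposure. Readout = reporter mRNA (RT-PCR/CE, 6-FAM). Gain-of-signal fit vs DMSO control.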

Experiment [14] in a line: ATG_M_32_TRANS: Attagene TRANS-FACTORIAL HepG2 Assay for M32 Transcription Factor (Internal Marker) (AID 2282984; active means hit-call score of the fitted dose curve at least 0.9, where 1 is the maximum;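 further: transcript level of a background control reporter unit measured by RT-PCR and capillary electrophoresis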). Conditions: HepG2 Attagene TRANS M32 internal marker reporter. Summed up: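 Cell-based TRANS-format assay in HepG2: exogenous chimeric GAL4 reporter units transiently expressed, compounds applied 24 h. Reporter mRNA detected by RT-PCR plus capillary electrophoresis; this readout is an internal background marker.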

A short description of experiment [15]: BSK_3C_TissueFactor: BioMAP Diversity Plus: 3C Assay for Tissue Factor Biomarker Activity (AID 2282997). Conditions: BioMAP 3C HUVEC, tissue factor biomarker readout; actives raise or lower the signal. The procedure, abridged: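 In this endothelial system, HUVEC are treated for 24 h and Tissue Factor is assessed by ELISA, normalised to DMSO.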
The nature of experiment [16]: BSK_3C_uPAR: BioMAP Diversity Plus: 3C Assay for Urokinase-type plasminogen activator receptor (uPAR) Biomarker Activity (AID 2282998). The settings on record: BioMAP 3C HUVEC, uPAR biomarker ELISA; actives raise or lower the signal. The procedure, abridged: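 Cell-surface uPAR on HUVEC (3C system) read by ELISA at 24 h post-treatment, with DMSO as baseline and fitting in both directions. Parallel cultures stained with SRB to flag overt cytotoxicity.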

Experiment [17] is described as follows: BSK_3C_VCAM1: BioMAP Diversity Plus: 3C Assay for Vascular cell adhesion molecule 1 (VCAM1) Biomarker Activity (AID 2282999). The settings on record: BioMAP 3C HUVEC, VCAM1 ELISA, cytokine-stimulated; actives raise or lower the signal. The procedure, abridged:
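Activity fitted in both directions relative to DMSO, with ELISA measurement of the surface marker on primary HUVEC (3C) at 24 h post-treatment; parallel SRB staining (0.1% SRB, TCA-fixed, 560 nm) flagged overt cytotoxicity.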

The nature of experiment [18]: BSK_4H_Eotaxin3: BioMAP Diversity Plus: 4H Assay for Eotaxin 3 Biomarker Activity (AID 2283000).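 Further: CCL26 protein level quantified by ELISA in parallel with SRB cytotoxicity check.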 The settings on record: primary human endothelial cells (HUVEC); actives raise or lower the signal. The procedure, abridged: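 ELISA quantitation of CCL26 (Eotaxin-3) protein from chemically dosed human vascular endothelial cells at 24 h; increases and decreases both scored relative to DMSO-treated baseline.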

Experiment [19] has as its target Hepatocyte nuclear factor 4-alpha (Homo sapiens) (UniProt P41235). Put plainly: ATG_HNF4a_TRANS: Attagene TRANS-FACTORIAL HepG2 Assay for human Hepatocyte Nuclear Factor 4 alpha (HNF4a) (AID 2282982; active means hit-call score of the fitted dose curve at least 0.9, where 1 is the maximum). The settings on record: HepG2 HNF4a transactivation reporter, mRNA readout. Summed up:
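Multiplexed reporter assay: transfected HepG2, 24 h exposure, total RNA → oligo(dT) RT → PCR → 6-FAM extension → HpaI digest → CE fluorescence. DMSO = negative control.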

Results filed as inconclusive are left out. Calls of active or inactive are those of the source. How the source made its calls, unless noted: active means hit-call score of the fitted dose curve at least 0.9, where 1 is the maximum; inactive means score below 0.9.

Myc proto-oncogene protein (Homo sapiens), sequence (P01106 whole entry, looked up): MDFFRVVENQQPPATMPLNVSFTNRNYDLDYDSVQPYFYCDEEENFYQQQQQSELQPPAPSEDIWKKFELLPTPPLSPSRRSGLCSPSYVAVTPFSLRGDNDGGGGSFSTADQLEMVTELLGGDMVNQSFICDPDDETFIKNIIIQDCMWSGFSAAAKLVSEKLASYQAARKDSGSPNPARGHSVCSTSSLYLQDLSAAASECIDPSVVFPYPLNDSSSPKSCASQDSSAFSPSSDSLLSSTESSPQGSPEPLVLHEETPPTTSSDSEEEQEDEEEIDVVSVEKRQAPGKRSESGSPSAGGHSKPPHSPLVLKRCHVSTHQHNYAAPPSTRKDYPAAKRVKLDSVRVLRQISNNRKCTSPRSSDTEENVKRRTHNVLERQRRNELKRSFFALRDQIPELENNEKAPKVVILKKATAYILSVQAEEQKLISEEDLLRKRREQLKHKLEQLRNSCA
Nuclear receptor subfamily 4 group A member 2 (Homo sapiens), sequence (P43354 whole entry, looked up, the tested form may be a part): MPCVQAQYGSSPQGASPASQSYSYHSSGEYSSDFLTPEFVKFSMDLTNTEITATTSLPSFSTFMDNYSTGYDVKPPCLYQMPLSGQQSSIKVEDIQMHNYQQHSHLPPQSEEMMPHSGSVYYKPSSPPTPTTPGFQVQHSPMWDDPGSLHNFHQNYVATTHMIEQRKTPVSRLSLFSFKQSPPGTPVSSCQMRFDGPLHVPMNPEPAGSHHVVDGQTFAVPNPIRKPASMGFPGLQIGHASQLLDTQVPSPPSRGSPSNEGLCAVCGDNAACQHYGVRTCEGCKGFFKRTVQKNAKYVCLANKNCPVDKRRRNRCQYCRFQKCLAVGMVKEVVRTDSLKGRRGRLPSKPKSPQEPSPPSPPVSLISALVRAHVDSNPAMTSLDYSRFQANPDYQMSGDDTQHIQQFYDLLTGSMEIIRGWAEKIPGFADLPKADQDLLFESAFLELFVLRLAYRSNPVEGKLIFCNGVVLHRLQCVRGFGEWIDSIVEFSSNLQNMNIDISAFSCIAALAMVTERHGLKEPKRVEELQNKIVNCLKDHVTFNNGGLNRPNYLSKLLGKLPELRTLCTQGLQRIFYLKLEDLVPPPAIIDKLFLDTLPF
human Peroxisome Proliferator-activated Receptor alpha (PPARa), PPARA (gene 5465), sequence (Q07869 whole entry, looked up, the tested form may be a part): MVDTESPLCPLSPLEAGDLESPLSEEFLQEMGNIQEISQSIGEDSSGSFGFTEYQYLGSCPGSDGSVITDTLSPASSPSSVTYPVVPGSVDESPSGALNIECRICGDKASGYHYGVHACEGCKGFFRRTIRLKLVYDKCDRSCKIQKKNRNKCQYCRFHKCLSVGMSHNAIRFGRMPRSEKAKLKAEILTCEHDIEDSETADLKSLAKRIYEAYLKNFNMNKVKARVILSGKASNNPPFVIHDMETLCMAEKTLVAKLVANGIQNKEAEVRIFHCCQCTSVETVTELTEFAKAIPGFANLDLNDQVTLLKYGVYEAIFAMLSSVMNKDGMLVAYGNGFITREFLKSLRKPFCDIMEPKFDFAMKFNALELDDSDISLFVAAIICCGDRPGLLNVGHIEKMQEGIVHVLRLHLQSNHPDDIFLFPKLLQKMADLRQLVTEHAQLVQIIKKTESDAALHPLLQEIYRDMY
Transcriptional activator Myb (Homo sapiens), sequence (P10242 whole entry, looked up): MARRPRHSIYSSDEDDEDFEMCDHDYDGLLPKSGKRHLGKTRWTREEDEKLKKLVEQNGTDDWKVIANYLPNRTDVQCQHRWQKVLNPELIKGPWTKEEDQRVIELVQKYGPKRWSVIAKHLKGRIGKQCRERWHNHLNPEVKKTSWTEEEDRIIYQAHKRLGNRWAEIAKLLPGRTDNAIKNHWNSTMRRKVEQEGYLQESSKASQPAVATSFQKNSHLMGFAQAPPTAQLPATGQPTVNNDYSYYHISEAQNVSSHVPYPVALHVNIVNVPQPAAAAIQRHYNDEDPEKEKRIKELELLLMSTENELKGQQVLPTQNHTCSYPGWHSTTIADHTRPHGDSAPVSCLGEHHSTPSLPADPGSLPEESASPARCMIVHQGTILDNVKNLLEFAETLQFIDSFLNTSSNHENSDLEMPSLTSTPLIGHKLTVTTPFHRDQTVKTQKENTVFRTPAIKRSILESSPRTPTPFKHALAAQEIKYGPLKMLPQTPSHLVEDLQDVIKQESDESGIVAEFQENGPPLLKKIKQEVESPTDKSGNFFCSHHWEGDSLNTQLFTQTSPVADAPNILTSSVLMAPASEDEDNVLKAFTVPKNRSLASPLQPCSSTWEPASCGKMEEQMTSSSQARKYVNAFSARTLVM
human Peroxisome Proliferator-activated Receptor delta (PPARd), PPARD (gene 5467), sequence (Q03181 whole entry, looked up): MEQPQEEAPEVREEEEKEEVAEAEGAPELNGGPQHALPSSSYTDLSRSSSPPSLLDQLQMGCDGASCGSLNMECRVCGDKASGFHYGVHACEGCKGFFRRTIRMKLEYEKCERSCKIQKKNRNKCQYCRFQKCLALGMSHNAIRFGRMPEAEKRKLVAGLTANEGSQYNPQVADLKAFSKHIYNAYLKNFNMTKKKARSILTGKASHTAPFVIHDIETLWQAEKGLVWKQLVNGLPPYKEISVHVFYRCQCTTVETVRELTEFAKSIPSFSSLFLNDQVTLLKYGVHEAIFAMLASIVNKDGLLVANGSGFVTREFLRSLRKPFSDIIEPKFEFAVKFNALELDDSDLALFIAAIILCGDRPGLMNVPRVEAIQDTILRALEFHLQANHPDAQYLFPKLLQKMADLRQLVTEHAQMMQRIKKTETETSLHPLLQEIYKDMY
Hepatocyte nuclear factor 4-alpha (Homo sapiens), sequence (P41235 whole entry, looked up): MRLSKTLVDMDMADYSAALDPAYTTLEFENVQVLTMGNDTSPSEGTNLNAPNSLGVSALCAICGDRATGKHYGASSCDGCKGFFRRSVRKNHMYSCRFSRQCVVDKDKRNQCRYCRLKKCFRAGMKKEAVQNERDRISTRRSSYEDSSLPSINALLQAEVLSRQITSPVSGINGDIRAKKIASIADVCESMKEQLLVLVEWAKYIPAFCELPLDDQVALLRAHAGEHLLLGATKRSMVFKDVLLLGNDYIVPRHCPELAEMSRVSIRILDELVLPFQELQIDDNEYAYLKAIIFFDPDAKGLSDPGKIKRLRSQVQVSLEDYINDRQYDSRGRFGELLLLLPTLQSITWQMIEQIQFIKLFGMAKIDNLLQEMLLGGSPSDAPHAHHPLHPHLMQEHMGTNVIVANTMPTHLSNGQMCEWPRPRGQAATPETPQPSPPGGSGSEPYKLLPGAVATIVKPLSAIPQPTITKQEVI

For the molecule `OCC1CCC(CO)CC1` (stereo unspecified), the molecule was called inactive in experiment [1], in experiment [2], in [3], in [4], in experiment [5] and in experiment [6]. Also, the molecule was classed as inactive in experiment [7], in [8], in [9], in experiment [10], in experiment [11] and in experiment [12]. Further, the molecule was called inactive in [13].

As to `C[C@]12CC[C@@H]3c4ccc(O)cc4CC[C@H]3[C@@H]1CC[C@@H]2OC(=O)CCC1CCCC1`, the outcome in experiment [1], in experiment [2], in [4], in experiment [5], in experiment [7] and in experiment [8] was inactive. In addition, the call in [11], in experiment [12] and in [13] was inactive. Moreover, the AC50 in experiment [6] was 100 µM (active); in experiment [9], 21.5 µM (active).

`CC(C)(O)C(=O)c1ccccc1`: the call in [1], in experiment [14], in [3], in experiment [4], in experiment [5] and in experiment [7] was inactive. Besides, the result in experiment [8], in experiment [9], in experiment [10], in experiment [11], in experiment [12] and in experiment [13] was inactive.

In the case of `CN(C)CCOC(c1ccccc1)c1ccccc1`, the molecule was called inactive in experiment [1], in experiment [2], in [4], in experiment [7], in experiment [10] and in experiment [15]. Also, the result in experiment [16], in experiment [17] and in experiment [18] was inactive.

As for `Nc1ccn([C@@H]2O[C@H](CO)[C@@H](O)C2O)c(=O)n1` (stereo partly specified), the molecule was called inactive in [1], in [19], in experiment [3], in experiment [4], in [5] and in [6]. Moreover, the outcome in experiment [7], in [9], in experiment [10] and in experiment [12] was inactive. The AC50 in [13] was 56.6 µM (active).
